# Measurements taken from the supplement of paper PMC13380429.
# How the values were obtained:
# [1] = test system: Vero E6 infected with SARS-CoV-2; assay: morphology score (similarity to uninfected cells); higher = more like uninfected cells; settings: 24 h
# [2] = test system: Vero E6 infected with SARS-CoV-2; assay: SARS-CoV-2 infection rate relative to infected DMSO; higher = more infection, active = 60 or less; settings: 24 h
smiles,measurement,setting,value
CC#CC(=O)N1CCC[C@H]1c1nc(-c2ccc(C(=O)Nc3ccccn3)cc2)c2c(N)nccn12 [acalabrutinib] (10 µM),morphology score,[1],-0.00394
same,SARS-CoV-2 infection rate,[2],108% (inactive)
C[C@H]1NCc2cc(-c3ccc4c(=O)c(C(=O)O)cn(C5CC5)c4c3OC(F)F)ccc21 [garenoxacin] (10 µM),morphology score,[1],0.0451
same,SARS-CoV-2 infection rate,[2],102% (inactive)
Cc1ccc(-c2nc3ccc(C)cn3c2CC(=O)N(C)C)cc1 (10 µM),morphology score,[1],0.137
same,SARS-CoV-2 infection rate,[2],98.5% (inactive)
CC(C)(O)c1ccn2c(-c3ccc(F)c(-c4ccc(F)cc4C#N)c3)cnc2c1F (10 µM),morphology score,[1],-0.0136
same,SARS-CoV-2 infection rate,[2],108% (inactive)
C[C@@H]1CC[C@@]2(NC1)O[C@H]1C[C@H]3[C@@H]4CC=C5C[C@@H](O[C@@H]6O[C@H](CO)[C@@H](O[C@@H]7O[C@@H](C)[C@H](O)[C@@H](O)[C@H]7O)[C@H](O)[C@H]6O[C@@H]6O[C@@H](C)[C@H](O)[C@@H](O)[C@H]6O)CC[C@]5(C)[C@H]4CC[C@]3(C)[C@H]1[C@@H]2C [solamargine] (0.833333 µM),morphology score,[1],0.117
same,SARS-CoV-2 infection rate,[2],102% (inactive)
Cc1cccc(C)c1NC(=O)[C@@H](C)N [tocainide] (10 µM),morphology score,[1],-0.0832
same,SARS-CoV-2 infection rate,[2],109% (inactive)
CC(=O)OCC1=C(C(=O)O)N2C(=O)[C@@H](NC(=O)CS/C(=N/C(C)C)NC(C)C)[C@H]2SC1 [cefathiamidine] (10 µM),morphology score,[1],0.162
same,SARS-CoV-2 infection rate,[2],92% (inactive)
CCCCCOc1ccc(-c2ccc(-c3ccc(C(=O)N[C@H]4C[C@@H](O)[C@@H](O)NC(=O)[C@@H]5[C@@H](O)[C@@H](C)CN5C(=O)[C@H]([C@@H](C)O)NC(=O)[C@H]([C@H](O)[C@@H](O)c5ccc(O)cc5)NC(=O)[C@@H]5C[C@@H](O)CN5C(=O)[C@H]([C@@H](C)O)NC4=O)cc3)cc2)cc1 [anidulafungin] (10 µM),morphology score,[1],-0.164
same,SARS-CoV-2 infection rate,[2],110% (inactive)
O=c1cc[nH]c(=O)[nH]1 [uracil] (10 µM),morphology score,[1],-0.002
same,SARS-CoV-2 infection rate,[2],108% (inactive)
C[C@@H](c1ncncc1F)[C@](O)(Cn1cncn1)c1ccc(F)cc1F [voriconazole] (10 µM),morphology score,[1],0.0199
same,SARS-CoV-2 infection rate,[2],101% (inactive)
CO[C@@]1(NC(=O)CSCC#N)C(=O)N2C(C(=O)O)=C(CSc3nnnn3C)CS[C@@H]21 [cefmetazole] (10 µM),morphology score,[1],0.148
same,SARS-CoV-2 infection rate,[2],98.5% (inactive)
CCN1C(C)(C)CC(Oc2ccc(C(=O)Nc3ccc(NC(=O)Nc4cc(C(C)(C)C)on4)cc3)nc2)CC1(C)C (10 µM),morphology score,[1],-0.0181
same,SARS-CoV-2 infection rate,[2],101% (inactive)
O=C(Nc1ccc(S(=O)(=O)C(F)(F)F)cc1)C1=CCN(c2ncccc2C(F)(F)F)CC1 (10 µM),morphology score,[1],0.135
same,SARS-CoV-2 infection rate,[2],108% (inactive)
CC(C)(C)c1ccc(O)cc1 [4-tert-butylphenol] (10 µM),morphology score,[1],0.0892
same,SARS-CoV-2 infection rate,[2],110% (inactive)
C=CCc1ccc(O)c(-c2ccc(O)c(CC=C)c2)c1 [honokiol] (10 µM),morphology score,[1],0.432
same,SARS-CoV-2 infection rate,[2],80.5% (inactive)
COc1cc(C(=O)NC2CCCNC2)cc(OC)c1OC (stereo not drawn) [troxipide] (10 µM),morphology score,[1],-0.014
same,SARS-CoV-2 infection rate,[2],120% (inactive)
CC(C)(C)c1ccc(S(=O)(=O)NCc2ccc(C(=O)Nc3cccnc3)cc2)cc1 (0.833333 µM),morphology score,[1],0.0631
same,SARS-CoV-2 infection rate,[2],107% (inactive)
CN(C)CCc1c[nH]c2ccc(CS(=O)(=O)N3CCCC3)cc12 [almotriptan] (10 µM),morphology score,[1],0.00995
same,SARS-CoV-2 infection rate,[2],110% (inactive)
C[N+](C)(C)[C@@H](Cc1c[nH]c(=S)[nH]1)C(=O)O [L-ergothioneine] (10 µM),morphology score,[1],0.0598
same,SARS-CoV-2 infection rate,[2],99% (inactive)
Cc1c2oc3c(C)ccc(C(=O)N[C@@H]4C(=O)N[C@H](C(C)C)C(=O)N5CCC[C@H]5C(=O)N(C)CC(=O)N(C)[C@@H](C(C)C)C(=O)O[C@@H]4C)c3nc-2c(C(=O)N[C@@H]2C(=O)N[C@H](C(C)C)C(=O)N3CCC[C@H]3C(=O)N(C)CC(=O)N(C)[C@@H](C(C)C)C(=O)O[C@@H]2C)c(N)c1=O [dactinomycin] (10 µM),morphology score,[1],-0.16
same,SARS-CoV-2 infection rate,[2],109% (inactive)
O=[N+]([O-])c1cc([N+](=O)[O-])c(/C=C/c2ccc(Cl)c(Cl)c2)cc1/C=C/c1ccc(Cl)c(Cl)c1 (10 µM),morphology score,[1],0.192
same,SARS-CoV-2 infection rate,[2],97.5% (inactive)
CN(C)CCc1c[nH]c2ccc(C[C@H]3COC(=O)N3)cc12 [zolmitriptan] (10 µM),morphology score,[1],0.127
same,SARS-CoV-2 infection rate,[2],92.5% (inactive)
CCOC(=O)[C@H](CCc1ccccc1)N[C@@H](C)C(=O)N1Cc2cc(OC)c(OC)cc2C[C@H]1C(=O)O [moexipril] (10 µM),morphology score,[1],0.183
same,SARS-CoV-2 infection rate,[2],90% (inactive)
Cn1cc(C2=C(c3cn(CCCSC(=N)N)c4ccccc34)C(=O)NC2=O)c2ccccc21 [bisindolylmaleimide-IX] (0.833333 µM),morphology score,[1],0.0892
same,SARS-CoV-2 infection rate,[2],91% (inactive)
O=C1[C@H](CC[C@H](O)c2ccc(F)cc2)[C@@H](c2ccc(O)cc2)N1c1ccc(F)cc1 [ezetimibe] (10 µM),morphology score,[1],0.142
same,SARS-CoV-2 infection rate,[2],110% (inactive)
Cc1nc(Nc2ccc(F)cc2)nc(N2CCc3ccccc3C2C)c1C (stereo not drawn) [revaprazan] (10 µM),morphology score,[1],0.59
same,SARS-CoV-2 infection rate,[2],42.5% (active)
COc1ccc(CNCc2cccc3ccccc23)cc1 (10 µM),morphology score,[1],0.0641
same,SARS-CoV-2 infection rate,[2],105% (inactive)
O=C(CCCN1CCC(O)(c2ccc(Br)cc2)CC1)c1ccc(F)cc1 [bromperidol] (10 µM),morphology score,[1],-0.0835
same,SARS-CoV-2 infection rate,[2],106% (inactive)
CC(=O)[C@H]1CC[C@H]2[C@@H]3CC=C4C[C@@H](O)CC[C@]4(C)[C@H]3CC[C@]12C [pregnenolone] (10 µM),morphology score,[1],-0.283
same,SARS-CoV-2 infection rate,[2],112% (inactive)
CCc1nn(CCO)c(CC)c1Oc1cc(C#N)cc(C#N)c1 [lersivirine] (10 µM),morphology score,[1],0.162
same,SARS-CoV-2 infection rate,[2],97% (inactive)
Cc1cc(C(C#N)c2ccc(Cl)cc2)c(Cl)cc1NC(=O)c1cc(I)cc(I)c1O (stereo not drawn) [closantel] (10 µM),morphology score,[1],0.257
same,SARS-CoV-2 infection rate,[2],91.5% (inactive)
CC(C)C(=O)OC[C@@]1(N=[N+]=[N-])O[C@@H](n2ccc(N)nc2=O)[C@H](OC(=O)C(C)C)[C@@H]1OC(=O)C(C)C [balapiravir] (10 µM),morphology score,[1],0.0882
same,SARS-CoV-2 infection rate,[2],88% (inactive)
C[N+](C)(C)NCCC(=O)O [meldonium] (10 µM),morphology score,[1],0.253
same,SARS-CoV-2 infection rate,[2],88.5% (inactive)
Oc1ccc(Cl)cc1 [parachlorophenol] (10 µM),morphology score,[1],0.063
same,SARS-CoV-2 infection rate,[2],98% (inactive)
COC(=O)Nc1nc2cc(C(=O)c3ccccc3)ccc2[nH]1 [mebendazole] (0.833333 µM),morphology score,[1],-0.163
same,SARS-CoV-2 infection rate,[2],102% (inactive)
NCCc1c[nH]c2ccc(O)cc12 [serotonin] (10 µM),morphology score,[1],0.0634
same,SARS-CoV-2 infection rate,[2],108% (inactive)
CC(C)(C)C(=O)OCOC(=O)[C@@H]1N2C(=O)[C@@H](/N=C/N3CCCCCC3)[C@H]2SC1(C)C [pivmecillinam] (10 µM),morphology score,[1],-0.0287
same,SARS-CoV-2 infection rate,[2],99% (inactive)
CC(C)NC(=O)COc1cccc(-c2nc(Nc3ccc4[nH]ncc4c3)c3ccccc3n2)c1 (0.833333 µM),morphology score,[1],-0.0169
same,SARS-CoV-2 infection rate,[2],106% (inactive)
CCC[C@@H]1C[C@@H](C(=O)N[C@@H]([C@H]2O[C@H](SC)[C@H](O)[C@@H](O)[C@H]2O)[C@@H](C)O)N(C)C1 [lincomycin] (10 µM),morphology score,[1],-0.111
same,SARS-CoV-2 infection rate,[2],105% (inactive)
CN1[C@@H]2CC[C@H]1C[C@@H](OC(=O)c1c[nH]c3ccccc13)C2 [tropisetron] (10 µM),morphology score,[1],-0.0266
same,SARS-CoV-2 infection rate,[2],102% (inactive)
CC(=O)OCC(=O)[C@@]1(O)[C@@H](C)C[C@H]2[C@@H]3CCC4=CC(=O)C=C[C@]4(C)[C@@]3(F)[C@@H](O)C[C@@]21C [betamethasone-acetate] (10 µM),morphology score,[1],-0.021
same,SARS-CoV-2 infection rate,[2],114% (inactive)
CCCNCCc1ccc(NS(=O)(=O)c2ccc(OC(F)(F)F)cc2)cc1 (10 µM),morphology score,[1],-0.19
same,SARS-CoV-2 infection rate,[2],110% (inactive)
Nc1ncnc2nc(-c3ccc(N4CCOCC4)nc3)cc(-c3cccc(Br)c3)c12 (10 µM),morphology score,[1],0.0544
same,SARS-CoV-2 infection rate,[2],108% (inactive)
C#C[C@]1(O)C=C[C@H]2[C@@H]3CCC4=CC(=O)CC[C@@H]4[C@H]3CC[C@@]21CC [gestodene] (10 µM),morphology score,[1],0.149
same,SARS-CoV-2 infection rate,[2],107% (inactive)
CC[N+]1(C)CCCC(OC(=O)C(O)(c2ccccc2)c2ccccc2)C1 (stereo not drawn) [pipenzolate] (10 µM),morphology score,[1],0.153
same,SARS-CoV-2 infection rate,[2],98% (inactive)
NCC(O)(CS(=O)(=O)O)c1ccc(Cl)cc1 (stereo not drawn) [2-hydroxysaclofen] (10 µM),morphology score,[1],0.266
same,SARS-CoV-2 infection rate,[2],84.5% (inactive)
CN1CCN(C(=O)c2cc3cc(Cl)ccc3[nH]2)CC1 (10 µM),morphology score,[1],-0.00911
same,SARS-CoV-2 infection rate,[2],111% (inactive)
O=c1ccn([C@@H]2O[C@H](CO)[C@@H](O)[C@H]2O)c(=O)[nH]1 [uridine] (10 µM),morphology score,[1],0.318
same,SARS-CoV-2 infection rate,[2],96.5% (inactive)
Cc1ccccc1C(=O)c1ccc(Nc2ccc(Br)cc2N)cc1Cl (10 µM),morphology score,[1],-0.138
same,SARS-CoV-2 infection rate,[2],102% (inactive)
